From article PMC5540273 (PLoS ONE, 2017)

Assays:
Details in all cases: concentration: 1 μM, replicates: in singlicate; n = 1
[1] = test system: PRKCD
[2] = test system: PRKCE
[3] = test system: PRKCH
[4] = test system: PRKCI
[5] = test system: PRKCQ
[6] = test system: PRKD1
[7] = test system: PRKD2
[8] = test system: PRKD3
[9] = test system: PRKG1
[10] = test system: PRKG2
[11] = test system: T1, PRKR
T1 construct: gene EIF2AK2

[12] = test system: PRKX
[13] = test system: PRP4
[14] = test system: T2, PYK2
T2 construct: gene PTK2B

[15] = test system: QSK
[16] = test system: RAF1
[17] = test system: RET
[18] = test system: RIOK1
[19] = test system: RIOK2
[20] = test system: RIOK3
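Also: KINOMEscan kinase panel screen.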

SMILES	%Inh [1] [%]	%Inh [2] [%]	%Inh [3] [%]	%Inh [4] [%]	%Inh [5] [%]	%Inh [6] [%]	%Inh [7] [%]	%Inh [8] [%]	%Inh [9] [%]	%Inh [10] [%]	%Inh [11] [%]	%Inh [12] [%]	%Inh [13] [%]	%Inh [14] [%]	%Inh [15] [%]	%Inh [16] [%]	%Inh [17] [%]	%Inh [18] [%]	%Inh [19] [%]	%Inh [20] [%]
CC(C)N1CCC(n2cnc(-c3ccc(F)cc3)c2-c2ccnc(N)n2)CC1 [SB-223132]	9	0	0	29	0	18	0	0	2	2	18	0	41	12	0	33	2	0	0	60
Cl.c1ccc(Cn2ncc3cc(Nc4ncnc5ccccc45)ccc32)cc1 [GW273749]	0	0	0	0	0	0	2	22	5	0	0	4	15	0	10	16	13	39	0	19
C[C@@H]1CCN(C(=O)CO)C[C@@H]1N(C)c1ncnc2[nH]ccc12	22	54	0	0	0	17	6	7	95.3	0	0	7	0	0	0	0	0	0	0	0
CCC(CC)(CC)n1cnc2c(N)ncnc21 [SKF-97620]	8	47	20	16	0	0	8	0	14	3	0	0	14	7	27	7	4	21	8	0
Cc1ccc(C)c(NC(=O)NCCNc2ccnc(Nc3ccc(F)cc3)n2)c1 [GSK1379878]	0	0	0	0	0	1	0	0	0	0	0	0	48	7	0	42	3	36	0	37
Cc1cccc(-c2nc(Nc3ccc4[nH]nnc4c3)c3ccccc3n2)n1 [GW867587]	0	7	0	0	0	94.2	98.1	66	0	0	0	0	0	0	0	0	0	0	0	0
c1ccc(-c2ccc3c(-c4ccnc(Nc5ccc6c(c5)OCCO6)n4)cnn3n2)cc1 [GW818941]	1	0	9	9	37	0	18	16	42	0	0	1	17	8	0	20	1	37	15	12
Cn1ccc2ncnc(Oc3ccc(NC(=O)Nc4cccnc4)c(Cl)c3)c21	13	0	6	0	28	0	8	0	0	0	7	12	20	9	0	0	52	0	53	4
COc1ccc(NC(=O)Nc2ccc(C)c(-c3ccc(C(=O)Nc4ccncc4)cc3)c2)cc1 [GSK1398475]	0	3	0	0	0	0	11	5	0	0	0	10	19	3	0	50	0	31	0	8
CC(C)(C)c1ccc(-n2cnc3c(N)ncnc32)cc1 [SKF-97263]	6	13	29	1	15	0	0	55	11	0	0	19	7	4	0	0	8	22	26	23
CCc1nc(-c2cccc(C)c2)c(-c2ccnc(NC(=O)c3ccccc3)c2)s1	20	2	4	2	0	0	0	0	0	0	0	0	10	11	0	22	0	14	8	4
Nc1nc(-c2ccc3c(N)n[nH]c3c2)cc(N2CCC[C@@H](C(=O)Nc3ccccc3)C2)n1.O=C(O)C(F)(F)F.O=C(O)C(F)(F)F [GSK2288359]	0	0	0	12	7	0	1	5	13	29	0	71	26	0	0	0	0	79	12	82
CC(=O)Nc1n[nH]c2ncc(-c3ccccc3)cc12 [SB-548492]	7	17	10	0	0	0	0	0	30	20	8	0	1	12	21	0	0	38	17	31
Cc1cc(N2CCC(NS(=O)(=O)c3ccc(F)cc3)CC2)nc(Nc2cccc(C#N)c2)n1.O=C(O)C(F)(F)F [GSK1653537]	3	0	27	12	19	35	31	43	3	0	0	0	3	37	9	0	29	45	0	25
CNc1nccc(-c2c(-c3ccc(F)cc3)ncn2C2CCN(C)CC2)n1 [SB-222903]	10	2	0	0	0	0	19	0	14	0	11	0	0	0	0	0	0	0	0	3
